TDP1 block: qHTS Assay for Inhibitors of Tyrosyl-DNA Phosphodiesterase (TDP1); 350,000 compounds, 0.28% hits; AID 485290, 2010; Tyrosyl-DNA phosphodiesterase 1 (Homo sapiens), Q9NUW8; recombinant TDP1, AlphaScreen DNA substrate cleavage; Potency, µM (highest dose often 130 µM), for inactives: at the top dose activity change, negative = inhibition, usual class: inhibitors; further: potency means the concentration at half of the fitted maximal effect; on the % scale 0 is the no-effect control and ±100 the full control effect; nearly all actives have a fitted effect of over 40% in size
Target sequence (Q9NUW8 whole entry, looked up): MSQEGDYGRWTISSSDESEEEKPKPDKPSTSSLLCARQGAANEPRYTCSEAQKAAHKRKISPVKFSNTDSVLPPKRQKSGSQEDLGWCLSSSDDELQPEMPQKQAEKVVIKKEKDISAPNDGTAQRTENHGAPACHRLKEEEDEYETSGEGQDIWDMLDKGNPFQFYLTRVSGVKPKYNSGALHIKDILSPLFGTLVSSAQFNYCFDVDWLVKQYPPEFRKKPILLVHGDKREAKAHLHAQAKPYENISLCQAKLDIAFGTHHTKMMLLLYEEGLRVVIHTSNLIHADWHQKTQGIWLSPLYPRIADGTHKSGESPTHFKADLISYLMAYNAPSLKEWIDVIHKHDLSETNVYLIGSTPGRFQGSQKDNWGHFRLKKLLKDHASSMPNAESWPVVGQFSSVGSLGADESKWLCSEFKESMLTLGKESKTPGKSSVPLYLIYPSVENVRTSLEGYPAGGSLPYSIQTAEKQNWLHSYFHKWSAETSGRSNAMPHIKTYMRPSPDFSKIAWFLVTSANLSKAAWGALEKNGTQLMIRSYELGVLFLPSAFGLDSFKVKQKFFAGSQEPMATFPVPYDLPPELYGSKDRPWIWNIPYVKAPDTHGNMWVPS
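Steps: enzyme plus compound, 15 min RT; add biotin/phosphotyrosine-FITC oligonucleotide (15 nM final), react 5 min; add donor/acceptor beads (10 ug/ml final), 10 min; read AlphaScreen. Tdp1 at 1 nM final.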
IL1B secr inh: qHTS for Inhibitors of Inflammasome Signaling: IL-1-beta AlphaLISA Primary Screen | 360,000 compounds, 4.7% hits | THP-1 LPS/ATP IL-1B secretion, AlphaLISA, 16 h; stronger effect = lower value | activity change, % at 57.5 µM; in the data active means activity change below about -50%; inconclusive means mostly about -30% to -49%; further: on the % scale 0 is the no-effect control and ±100 the full control effect
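Secreted IL-1B measured by AlphaLISA bead assay after 16 h compound exposure of THP-1 cells; compounds (final up to 57.5 uM) added 1 h before LPS (250 ng/mL) and ATP (1.25 mM) stimulation; lower signal means less secretion.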
TGFb inhibitor: qHTS for Inhibitors of TGF-b; HepG2 CAGA-GFP TGF-b/SMAD3 reporter, GFP fluorescence, 18 h; TGF-beta stimulated, 500 pg/mL final; 410,000 compounds, 1.2% hits; Potency, µM (titrated, usually from 46.1 µM), inactives show at the top dose activity, negative = inhibition, actives largely listed as inhibitors; further: potency means the concentration at half of the fitted maximal effect; on the % scale 0 is the no-effect control and ±100 the full control effect; nearly all actives have a fitted effect of over 65% in size
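HEPG2 CAGA-GFP cells (1000/well, DMEM with 1% FBS) were pre-incubated 2 h at 37 degrees C, given compound by pin tool, then stimulated with TGF-beta at 500 pg/mL final for 18 h before per-cell GFP fluorescence imaging.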
DT40 TDP1 CPT: qHTS for Inhibitors of human tyrosyl-DNA phosphodiesterase 1 (TDP1): qHTS in cells in presence of CPT; chicken DT40 Tdp1-/-;hTDP1 cells + 20 nM CPT, ATP luminescence, 48 h; Potency, µM (highest dose often 46.2 µM), inactives show at the highest dose activity change, negative = growth inhibition, usual class: inhibitors; 420,000 compounds, 12% hits; AID 686979, 2013; further: potency means the concentration at half of the fitted maximal effect; on the % scale 0 is the no-effect control and ±100 the full control effect; nearly all actives have a fitted effect of over 55% in size
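Cell growth measured by CellTiter-Glo luminescence after a minimum 48 h, 37 C compound exposure with 20 nM CPT in Tdp1-knockout DT40 cells stably expressing hTDP1, seeded 400/well; qHTS titration format.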
TDP1 cell noCPT: qHTS for Inhibitors of human tyrosyl-DNA phosphodiesterase 1 (TDP1): qHTS in cells in absence of CPT. 420,000 compounds, 15% hits. DT40 Tdp1-/- hTDP1 cells, no CPT, ATP luminescence, 48 h. Potency, µM (titrated, usually from 46.2 µM), for inactives: at the highest dose activity change, negative = growth inhibition, most hits filed as inhibitors; further: potency means the concentration at half of the fitted maximal effect; on the % scale 0 is the no-effect control and ±100 the full control effect; nearly all actives have a fitted effect of over 55% in size
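No-CPT arm: Tdp1-/-;hTDP1 DT40 cells (400/well) plus compounds, incubated ≥48 hr at 37 °C. Readout CellTiter-Glo luminescence.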
HepG2 tox: qHTS for Inhibitors of TGF-b: Cytotox Counterscreen | HepG2 CAGA-GFP viability, ATP luminescence, 18 h | 410,000 compounds, 0.76% hits | Potency, µM (titrated, usually from 46.1 µM), without a hit: at the top dose activity change, negative = cytotoxicity, usual class: cytotoxic | AID 588856, 2011; further: potency means the concentration at half of the fitted maximal effect
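CellTiter-Glo luminescence gave cytotoxicity after 18 hours at 37 degrees C. The cells were HepG2 CAGA-GFP in 1% FBS DMEM, stimulated with 500 pg/mL TGF-beta after compound addition. %Activity was normalised to no-cell wells (complete cell-killing) and DMSO (no toxicity), and curves were fitted and classified.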
Starred values were filed as active, the others as inactive; ? = inconclusive; nt = not tested or not shown; [ ] = another dose, or the depositor's remark. Compounds with a hit are over-represented: about 19% of the library has one in this group of screens. Unless noted, the call rests on the fitted dose curve; in most records, active means well fitted curve in the direction sought with a large enough effect; inconclusive means small, poorly fitted or top-dose-only effect, or another doubt; inactive means no such curve, though single readings can be large; an effect the other way counts as inactive or inconclusive.

SMILES	TDP1 block	IL1B secr inh	TGFb inhibitor	DT40 TDP1 CPT	TDP1 cell noCPT	HepG2 tox
CC1CCCCN1CCCNC(=O)c1[nH]c2ccccc2c1Sc1ccc(Cl)cc1 (stereo not given)	9%	nt	?	10µM*	13µM*	-109%
Fc1cccc(/C=N/Nc2cc(N3CCOCC3)ncn2)c1	nt	-53*	1%	-4%	-10%	-55%
CCOC(=O)c1c(C)[nH]c(C)c1C(=O)COc1ncnc2cc([N+](=O)[O-])ccc12	5%	9	-11%	?	?	0%
CN(Cc1cccc(F)c1)C(=O)c1cccc(S(=O)(=O)N2CCN(Cc3ccccc3)CC2)c1	5%	-26	-41%	?	?	-6%
C=CC[C@H]1C(C(=O)OCC)=CC[C@@H](c2ccccc2)N1S(=O)(=O)c1ccc(C)cc1	nt	40	?	?	?	-25%
CCOc1ccc2nc(N3CCCC(C(=O)Nc4ccc(OC)cc4)C3)sc2c1 (stereo not given)	6%	nt	-19%	15µM*	12µM*	-3%
COc1ccccc1/C=C/c1nc(C#N)c(NCCc2ccccc2)o1	2%	nt	nt	?	16µM*	-25%
COc1cccc(C2CC(=O)Nc3c2c(=O)[nH]c2ncnn32)c1OC (stereo not given)	7%	nt	3%	nt	nt	-3%
COC(=O)c1ccc(OCC2c3cc(OC)c(OC)cc3CCN2C(=O)c2ccccc2F)cc1 (stereo not given)	5%	nt	-22%	?	18µM*	-26%
COCCCN1CN=C(NS(=O)(=O)c2ccc(NC(C)=O)cc2)NC1	-8%	nt	6%	-2%	-13%	-35%
CCOc1ccc2nc(N3CCCC(C(=O)Nc4cccc(Cl)c4C)C3)sc2c1 (stereo not given)	0%	nt	1%	?	?	1%
COc1cccc(-c2sc3ccc(OC)cc3c2-c2ccc(C(N)=O)cc2)c1	2%	-25	-2%	?	-23%	-21%
Cc1ncc(CO)c2c1OC(C)(C)OC2	1%	-11	-29%	15%	0%	-14%
COc1ccccc1C(=O)NNC(=O)c1cccc(C)c1	nt	7	13%	?	?	-21%
O=C(NCCCN1CCOCC1)c1cc(-c2ccc(Cl)s2)nc2ccccc12	nt	-78*	-15%	?	?	0%
CCc1c(C)sc2c1CCN(Cc1ccc(F)cc1)C2c1ccccc1 (stereo not given)	4%	nt	-16%	?	4.6µM*	-13%
CC(C)(C)c1ccc(-n2ncc3c2CCCC3NC(=O)CCN2CCCC2=O)cc1 (stereo not given)	4%	18	-24%	6.5µM*	2.1µM*	nt
C=CCOc1nc2c(c(=O)n(Cc3ccc(Cl)c(Cl)c3)c(=O)n2C)n1C	nt	15	2%	16µM*	23µM*	4%
CC(=O)N1CCOc2ccc(S(=O)(=O)NC[C@H]3O[C@@H](n4cnc5c(N)ncnc54)[C@H](O)[C@@H]3O)cc21	0%[56.1 µM]	0	20%	-2%	-7%	4%
CCCN(CCC)C(=O)Cn1nnc2sc(-c3ccccc3)cc2c1=O	5%	nt	-12%	-3%	-1%	4%
COC(=O)c1sccc1S(=O)(=O)N1CCN(c2cc(Cl)ccc2C)CC1	3%	nt	24%	?	?	0%
COc1ccc(-c2csc3ncn(Cc4ccccc4)c(=O)c23)cc1	2%	-10	39%	?	?	6%
COc1ccc(CNC(=O)CCSc2nc(-c3ccc4c(c3)OCO4)cc(C(F)(F)F)n2)cc1	3%	-12	-9%	-20%	?	-39%
CCCCNC(=O)C[C@@H]1C[C@@]2(C(=O)OCC)CCCC=C2N(CCC2=CCCCC2)C1=O	nt	-2	nt	8.2µM*	8.2µM*	nt
Cc1ccc2cccc(NC(=O)c3ccc(-c4cccc(Cl)c4Cl)o3)c2n1	1%	nt	4%	nt	nt	-10%
SMILES	TDP1 block	IL1B secr inh	TGFb inhibitor	DT40 TDP1 CPT	TDP1 cell noCPT	HepG2 tox
COc1ccc(NC(=O)Cn2c(=O)oc3cc(S(=O)(=O)NC4CCCC4)ccc32)cc1OC	2%	nt	0%	?	21µM*	-12%
O=C(NCCc1ccccc1)C(c1cccs1)N(C(=O)CCl)c1ccc(Cl)cc1 (stereo not given)	5%	-98*	11µM*	1.8µM*	1.6µM*	10µM*
CCOC(=O)c1ccc(CN(Cc2ccc(C)cc2)S(=O)(=O)c2ccc(NC(C)=O)cc2)cc1	0%	nt	?	?	15µM*	-18%
CC(=O)Nc1nonc1-c1nnc(SCC(=O)Nc2ccc(F)cc2F)n1-c1ccccc1	4%	nt	-1%	?	?	3%
CCOC(=O)c1cc(-c2ccccc2)sc1NC(=O)C(C)N1C(=O)NC(C)(c2ccc(Cl)cc2)C1=O (stereo not given)	3%	-53*	-13%	1%	-15%	-21%
COc1ccc(-c2cc(C(=O)Nc3cc(S(N)(=O)=O)ccc3C)c3ccccc3n2)cc1OC	nt	-6	-1%	?	23µM*	8%
O=C(C(=O)N1CCN(c2ccccc2)CC1)c1ccncc1	nt	7	nt	4%	-15%	nt
CCCCCc1c(-c2ccc(OC)cc2)ncn1CCc1ccccc1OC	nt	-94*	nt	13µM*	15µM*	nt
CC(C)c1ccc(S(=O)(=O)c2cnc(SCC(=O)Nc3ccc4c(c3)OCCO4)[nH]c2=O)cc1	6%	nt	-4%	-3%	0%	-3%
C/C(=N/Nc1nc(-c2ccccc2)cc(-c2ccc(F)cc2)n1)c1cccc(N)c1	5%	-61*	?	?	?	-48%
CCCCN(C)C(=O)C1CCC(CNS(=O)(=O)c2ccc3c(c2)CC(C)N3C(=O)C2CC2)CC1 (stereo not given)	3%	-12	?	10µM*	23µM*	-26%
Cc1c(C(=O)NCCc2ccc(S(N)(=O)=O)cc2)sc2nc3n(c(=O)c12)CCCC3	0%	nt	1%	-3%	-13%	3%
COc1ccc(C2=NN3C(C2)c2ccccc2OC3c2cccs2)cc1 (stereo not given)	3%	-10	6%	-17%	-20%	-53%
COCCn1c(SCC(=O)Nc2c(C)n(C)n(-c3ccccc3)c2=O)nc2ccccc2c1=O	1%	-3	3%	-11%	-8%	-6%
COc1cccc(/C=N/NC(=O)CNC(=O)C2COc3ccccc3O2)c1O (stereo not given)	3%	195	-14%	5.8µM*	3.7µM*	-4%

Screens (PubChem)
